Hits are enriched below; roughly 19% of the tested compounds scored in any of these assays.
HepG2 viability: qHTS for Inhibitors of TGF-b: Cytotox Counterscreen; hit rate 0.76% among 410,000; Potency, µM (titrated, usually from 46.1 µM), for inactives: at the highest dose activity change, negative = cytotoxicity, hits mostly cytotoxic; AID 588856, 2011; HepG2 CAGA-GFP viability, ATP luminescence, 18 h; note: potency is the fitted concentration of half-maximal effect
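HepG2 CAGA-GFP cells (1000/well, DMEM with 1% FBS) received compound, then TGF-beta at 500 pg/mL final, and were incubated 18 hours at 37 degrees C. Viability was read by CellTiter-Glo luminescence. Media-only wells were set as complete cell-killing and DMSO as no toxicity.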
IL1B secr inh: qHTS for Inhibitors of Inflammasome Signaling: IL-1-beta AlphaLISA Primary Screen | THP-1 LPS/ATP IL-1B secretion, AlphaLISA, 16 h; hits give low values | activity change, % at 57.5 µM | hit rate 4.7% among 360,000 | AID 743279, 2014; in the data active = activity change below about -50%; inconclusive = mostly about -30% to -49%; note: % is set by controls: 0 for no effect and ±100 for the full control effect
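THP-1 cells pretreated 1 hr with compounds (up to 57.5 uM final), then stimulated with LPS (250 ng/mL final) plus ATP (1.25 mM final); secreted IL-1B measured by AlphaLISA after 16 hr, decreased signal indicating inhibition.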
DT40 TDP1 no CPT: qHTS for Inhibitors of human tyrosyl-DNA phosphodiesterase 1 (TDP1): qHTS in cells in absence of CPT | DT40 Tdp1-/- hTDP1 cells, no CPT, ATP luminescence, 48 h | Potency, µM (series often up to 46.2 µM), for inactives: at the top dose activity change, negative = growth inhibition, most hits filed as inhibitors | hit rate 15% among 420,000 | AID 686978, 2013; note: potency is the fitted concentration of half-maximal effect; % is set by controls: 0 for no effect and ±100 for the full control effect; nearly all actives have a fitted effect of over 55% in size
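Readout: luminescence from CellTiter-Glo after 30 min in the dark at RT. Cells: DT40 Tdp1-/- with stable hTDP1, 400/well. Exposure: compounds alone, ≥48 hr, 37 °C.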
DT40 TDP1 CPT: qHTS for Inhibitors of human tyrosyl-DNA phosphodiesterase 1 (TDP1): qHTS in cells in presence of CPT; chicken DT40 Tdp1-/-;hTDP1 cells + 20 nM CPT, ATP luminescence, 48 h; Potency, µM (series often up to 46.2 µM), for inactives: at the highest dose activity change, negative = growth inhibition, actives largely listed as inhibitors; hit rate 12% among 420,000; AID 686979, 2013; note: potency is the fitted concentration of half-maximal effect; % is set by controls: 0 for no effect and ±100 for the full control effect; nearly all actives have a fitted effect of over 55% in size
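Chicken DT40 Tdp1-/- cells complemented with human TDP1, 400 cells/well, exposed to compounds plus 20 nM camptothecin for at least 48 h at 37 C; viability read as ATP content by CellTiter-Glo luminescence.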
TGFb inhibitor: qHTS for Inhibitors of TGF-b. hit rate 1.2% among 410,000. Potency, µM (doses to about 46.1 µM), for inactives: top-dose activity, negative = inhibition, usual class: inhibitors. HepG2 CAGA-GFP TGF-b/SMAD3 reporter, GFP fluorescence, 18 h; TGF-beta stimulated, 500 pg/mL final; note: potency is the fitted concentration of half-maximal effect; % is set by controls: 0 for no effect and ±100 for the full control effect; nearly all actives have a fitted effect of over 65% in size
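GFP signal (ex488/em500-530) from TGF-beta-stimulated HEPG2 CAGA-GFP cells, 500 pg/mL final, 18 h at 37 degrees C in DMEM plus 1% FBS, normalized to unstimulated and DMSO-stimulated controls.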
TDP1 block: qHTS Assay for Inhibitors of Tyrosyl-DNA Phosphodiesterase (TDP1). hit rate 0.28% among 350,000. recombinant TDP1, AlphaScreen DNA substrate cleavage. Tyrosyl-DNA phosphodiesterase 1 (Homo sapiens), Q9NUW8. Potency, µM (doses to about 130 µM), for inactives: top-dose activity change, negative = inhibition, hits mostly inhibitors. AID 485290, 2010; note: potency is the fitted concentration of half-maximal effect; % is set by controls: 0 for no effect and ±100 for the full control effect; nearly all actives have a fitted effect of over 40% in size
Target sequence (Q9NUW8 whole entry, looked up): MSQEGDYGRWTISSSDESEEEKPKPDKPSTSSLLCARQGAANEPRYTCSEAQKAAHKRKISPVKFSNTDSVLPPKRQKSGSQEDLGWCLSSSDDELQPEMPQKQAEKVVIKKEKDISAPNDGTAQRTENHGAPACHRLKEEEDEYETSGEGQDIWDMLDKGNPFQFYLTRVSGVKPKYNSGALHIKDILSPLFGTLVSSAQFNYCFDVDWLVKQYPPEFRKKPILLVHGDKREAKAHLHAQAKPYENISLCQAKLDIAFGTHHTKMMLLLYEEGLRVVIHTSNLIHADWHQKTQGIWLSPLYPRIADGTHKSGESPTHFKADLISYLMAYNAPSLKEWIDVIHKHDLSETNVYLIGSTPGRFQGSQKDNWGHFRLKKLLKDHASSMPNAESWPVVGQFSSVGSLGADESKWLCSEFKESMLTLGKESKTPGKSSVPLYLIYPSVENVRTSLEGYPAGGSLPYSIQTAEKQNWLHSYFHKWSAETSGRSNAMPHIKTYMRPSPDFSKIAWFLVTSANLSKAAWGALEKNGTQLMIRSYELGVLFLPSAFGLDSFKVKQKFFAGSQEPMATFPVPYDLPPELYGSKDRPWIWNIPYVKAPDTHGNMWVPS
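Steps: enzyme plus compound, 15 min RT; add biotin/phosphotyrosine-FITC oligonucleotide (15 nM final), react 5 min; add donor/acceptor beads (10 ug/ml final), 10 min; read AlphaScreen. Tdp1 at 1 nM final.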
* marks the source's active call; other numbers are inactive results; i = inactive; ? = inconclusive; . = not tested or not shown; [ ] = dose if it differs, or a comment. Unless noted, calls come from the whole dose curve; as a rule, active = well fitted curve in the direction sought with a large enough effect; inconclusive = small, poorly fitted or top-dose-only effect, or another doubt; inactive = no such curve, though single readings can be large; an effect the other way counts as inactive or inconclusive.

SMILES	HepG2 viability	IL1B secr inh	DT40 TDP1 no CPT	DT40 TDP1 CPT	TGFb inhibitor	TDP1 block
CCOC(=O)c1cc(-c2ccccc2)sc1NC(=O)C(C)Sc1nnc(C)s1 (configuration not stated)	1%	-77*	-84%	-59%	-7%	1%
CCOC(=O)C1(C)CCCN1C(=O)c1c(F)cccc1F (configuration not stated)	5%	18	-8%	-4%	-2%	.
Cc1cccc(C)c1OCCn1c(C2CC(=O)N(Cc3ccc(F)cc3)C2)nc2ccccc21 (configuration not stated)	-57%	.	18µM*	?	?	11%
NS(=O)(=O)OCCCc1ccccc1	-19%	20	-11%	?	-3%	.
O=C(c1ccc(Cl)cc1)N1CCC(O)(CSc2ccc(Cl)cc2Cl)CC1	-73%	-20	?	16µM*	?	3%
COc1ccc(C(=O)NCC2Cc3cc(C)cc(-c4nc5ccccc5s4)c3O2)c(OC)c1OC (configuration not stated)	.	.	-10%	9%[9.04 µM]	.	.
CCN(c1ccccc1)S(=O)(=O)c1ccc(Cl)c(NC(=O)CSc2nnc(C)s2)c1	-18%	4	?	?	-14%	1%
O=C(Nc1ccc(OCc2cc(=O)n3ccsc3n2)cc1)c1ccc(F)cc1	2%	.	4%	3%	9%	-1%
CCOc1ccc(CN2CCN(c3ncnc4sc5c(c34)CC(C)CC5)CC2)cc1 (configuration not stated)	24%	.	?	-20%	3%	.
CSc1cccc(NC(=O)c2cnn(-c3ccc(F)cc3)c2-n2cccc2)c1	-3%	.	.	.	9%	8%
COc1ccc(-c2nn(-c3cccc(F)c3)c3c2cnc2cc(OC)c(OC)cc23)cc1	-1%	.	?	?	7%	6%
COc1ccccc1C(=O)NCC1CCN(c2ccc(S(=O)(=O)N3CCOCC3)cc2)CC1	-31%	-3	23µM*	21µM*	?	6%
CC1(C)C(=O)Nc2ccccc2N1C(=O)COC(=O)c1cccc(O)c1	0%	-22	?	?	-2%	-10%
CCOC(=O)c1[nH]c(C)c(CCC(=O)N2CCN(c3cc(Cl)ccc3C)CC2)c1C	-27%	.	23µM*	?	11µM*	11%
CN(C)c1ccc(C=Nc2ccccc2)cc1	4%	-14	-6%	25%	-8%	3%
O=C(CS(=O)(=O)c1ccccc1)NCc1ccc(Cl)cc1	4%	9	10%	-11%	0%	3%
Cc1ccc(CSc2cn(CC(=O)N3CCCCCC3)c3ccccc23)cc1	-24%	.	21µM*	?	?	3%
O=S(=O)(NCc1ccc(F)cc1)c1ccc2[nH]c3c(c2c1)CCCCC3	-62%	.	?	?	?	10%
CCOc1ccc(NC(=O)CC2C(=O)N(c3ccccc3)C(=O)N2C2CCCC2)cc1 (configuration not stated)	-8%	.	-11%	?	0%	0%
COc1cc(CNC2CCCCCCC2)cc(Cl)c1OCC(N)=O	-20%	0	-13%	-13%	8%	2%
CC(=O)c1ccc(F)c(-c2cc(C)cc3c2OC(CNC(=O)C[C@@H]2C[C@@H](C)NC(=S)N2)C3)c1 (some centres not stated)	.	.	-18%	-13%[9.04 µM]	.	.
Cc1ccc(-c2noc(CCC(=O)NCC3CCCO3)n2)cc1 (configuration not stated)	-23%	0	-9%	-10%	-9%	4%
CCOc1cccc2cc(S(=O)(=O)c3ccccc3F)c(=O)oc12	-10%	.	1%	11%	?	6%
Cn1c(SCC(=O)Nc2ccccc2C(F)(F)F)nc2c(c1=O)SCC2	-22%	i	10µM*	16µM*	-13%	-6%
COc1ccccc1C(=O)NNC(=O)c1nn(Cc2ccccc2)c(=O)c2ccccc12	-18%	44	?	21µM*	?	8%
SMILES	HepG2 viability	IL1B secr inh	DT40 TDP1 no CPT	DT40 TDP1 CPT	TGFb inhibitor	TDP1 block
CC1=C(C(=O)OCC(C)C)C(c2cc3c(cc2Br)OCO3)NC(=O)N1C (configuration not stated)	-30%	-7	?	18µM*	?	6%
CC(=O)c1ccc(-c2cccc([C@H]3[C@@H]4C=CC[C@@H](C)[C@@H]4C(=O)N3Cc3ccccc3)c2)cc1	-17%	-20	13µM*	10µM*	?	1%[56.1 µM]
CCc1nc(N2CCN(C(=O)c3ccccc3)CC2)c2c3c(sc2n1)CCCC3	-25%	-78*	23µM*	?	?	0%
O=C(O)CCC/C=C\C[C@H]1C(=O)C[C@@H](O)[C@@H]1/C=C/[C@@H](O)CCc1ccccc1	.	.	.	.	.	6%
Cc1ccc(-c2cccc(C3CC=CC4C3C(=O)N(Cc3ccccc3)C4c3ccc(C(F)(F)F)cc3)c2)cc1 (configuration not stated)	-7%	47	13µM*	13µM*	-3%	6%
Cn1c(CNC(=O)OC(C)(C)C)n[nH]c1=S	0%	-12	4%	9%	1%	3%
CCOC(=O)c1ccccc1NC1c2ccccc2C(=O)N1c1ccc(C)cn1 (configuration not stated)	-12%	-6	18µM*	?	-4%	3%
Cc1ccc(CSc2nc3cccnc3n2Cc2ccc(C(=O)NCc3ccco3)cc2)cc1	-23%	.	-28%	-11%	-28%	10%
Cc1ccnc2c([N+](=O)[O-])cccc12	5%	.	?	22µM*	17%	.
CCc1ccc(CNC(=O)c2cc(=O)[nH]c3ccc(S(=O)(=O)N4CCCCC4)cc23)cc1	1%	.	5%	-2%	-1%	10%
COc1ccc(NC(=O)N(C)C[C@H]2Oc3ccc(NC(=O)Nc4c(C)noc4C)cc3C(=O)N([C@H](C)CO)C[C@@H]2C)cc1	5%	11	-4%	2%	12%	1%
CCOc1ccc(CN2CCCC(CO)(Cc3ccccc3F)C2)cc1 (configuration not stated)	-29%	-56*	?	?	-16%	.

Bioassay records: PubChem, National Center for Advancing Translational Sciences (NCATS)
